The campaign covered roughly 310,000 compounds. About 1,200 (0.39%) were called active. No rule for the calls is given here. These entries were drawn from the full list. Measured potencies and affinities stand elsewhere.
Molecular target: Large T antigen (Simian virus 40) (UniProt P03070)
Test: SV40 large T antigen inhibitors, biochemical (AID 1903)
Conditions: SV40 large T antigen ATPase/helicase inhibition assay; at 20 µM; active compounds read high

Sequence of Large T antigen (Simian virus 40) (P03070 whole entry, looked up): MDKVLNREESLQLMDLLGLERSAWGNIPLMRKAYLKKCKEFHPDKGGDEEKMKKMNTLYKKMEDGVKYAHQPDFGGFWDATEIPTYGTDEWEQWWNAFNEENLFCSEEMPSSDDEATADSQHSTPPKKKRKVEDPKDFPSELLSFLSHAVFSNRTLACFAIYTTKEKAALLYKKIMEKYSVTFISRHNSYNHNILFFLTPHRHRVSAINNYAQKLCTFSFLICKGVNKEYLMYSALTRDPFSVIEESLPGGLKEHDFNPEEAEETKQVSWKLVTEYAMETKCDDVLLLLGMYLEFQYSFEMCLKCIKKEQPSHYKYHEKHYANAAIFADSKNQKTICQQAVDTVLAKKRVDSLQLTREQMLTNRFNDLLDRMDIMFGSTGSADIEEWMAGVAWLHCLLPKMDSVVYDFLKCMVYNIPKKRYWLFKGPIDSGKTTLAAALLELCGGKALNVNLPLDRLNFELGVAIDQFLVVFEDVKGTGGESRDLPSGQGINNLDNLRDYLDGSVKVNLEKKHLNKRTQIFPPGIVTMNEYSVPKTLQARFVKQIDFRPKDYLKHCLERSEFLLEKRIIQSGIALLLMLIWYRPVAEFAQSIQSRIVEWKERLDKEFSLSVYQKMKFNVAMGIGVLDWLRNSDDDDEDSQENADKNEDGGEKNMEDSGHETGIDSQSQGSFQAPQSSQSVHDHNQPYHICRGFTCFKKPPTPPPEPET

inhibition, inactive:
COC(=O)CCCCCCCCCC[N+]1(C)CCCCC1 -2.24%
CC(=O)OCCCCCCCCCCC[N+]1(C)CCCCC1 27.6%
COc1cc([N+](=O)[O-])ccc1NC(=O)Nc1cnccn1 13.4%
Cc1[nH]n(-c2ccccc2)c(=O)c1C=Nc1ccc2[nH]c(=O)[nH]c2c1 19.5%
CCc1ccc(S(=O)(=O)NCC(O)COc2ccc(OC)cc2)cc1 (configuration not stated) 1.57%
Nc1ccc(CCS(N)(=O)=O)cc1 2.24%
O=C(Oc1coc(CSc2ncccn2)cc1=O)c1ccccc1[N+](=O)[O-] 18.4%
Cc1ccc2c3c(c(SCC(=O)Nc4nccs4)nc2c1)CCCC3 -1.03%
Cn1c(-c2ccccc2[N+](=O)[O-])[n+](C)c2ccccc21 11.2%
Cc1cc(/C=C2\C(=N)N3N=C(CC(=O)N4CCOCC4)SC3=NC2=O)c(C)n1-c1ccccc1 11.9%
CCOC(=O)C1CC2CC(C1)CN(C(=O)C1CCCCC1)C2 (configuration not stated) 1.74%
C/C(=N\Nc1ccc([N+](=O)[O-])cc1)c1ccc(O)cc1 23.8%
O=[N+]([O-])c1ccccc1N=Nc1ccc(O)cc1 16.2%
[O-]/C(=C(\C(=S)NCc1ccco1)[n+]1ccccc1)c1ccccc1Br 20.6%
CS(=O)(=O)c1ccc(Cl)c(NC(=O)CCNC(=O)c2ccco2)c1 1.63%
CC(C)c1nnc(NC(=O)CCC(=O)N2CCC(Cc3ccccc3)CC2)s1 16.2%
CC(C)CN1C(=O)c2ccc(C(=O)Nc3ccccn3)cc2C1=O 3.11%
C=CCN1CC(c2nc3ccccc3n2CCOc2ccccc2)CC1=O (configuration not stated) -0.56%
CN(CC(=O)Nc1ccc(N2CCOCC2)cc1)CC(=O)Nc1ccc(N2CCOCC2)cc1 21.6%
CN(C)/N=C/c1ccc(N2CCOCC2)cc1 16.2%
CN(C)C(CNc1ccc(S(C)(=O)=O)cc1[N+](=O)[O-])Cc1ccccc1 (configuration not stated) -5.33%
CCOC(=O)/C(C#N)=C/Nc1ccccc1NS(=O)(=O)c1ccc(C)c(C)c1 9.42%
CNC(=S)Nc1cc2oc3ccccc3c2cc1OC 18.4%
COc1cc2c(cc1NC(=S)Nc1cccc3ccccc13)oc1ccccc12 29.9%
N#CC(=Cc1ccc(O)cc1)C(N)=C(C#N)C#N 8.06%
CN(C)/C=C(\C#N)C(N)=C(C#N)C#N -3.37%
O=C(N/N=C/C1CC=CCC1)c1cc(Br)ccc1O (configuration not stated) 1.73%
C=C1C(=O)O[C@@H]2C[C@@H](C)[C@@H]3C=CC(=O)[C@@]3(C)[C@@H](OC(C)=O)[C@H]12 35.6%
CC(=O)O[C@@H]1[C@H]2[C@@H](C[C@@H](C)[C@@H]3C=CC(=O)[C@@]13C)OC(=O)[C@@H]2C 11.5%
CCOc1cc(/C=C(\C#N)C(N)=O)ccc1OCc1c(C)no[n+]1[O-] 10.9%
COc1ccccc1Oc1ccc(NC(=O)c2ccc(Cl)cc2)cc1 6.92%
CS(=O)(=O)c1ccc(N)cc1 -0.19%
CS(=O)(=O)c1ccc2nc(N)sc2c1 0.3%
CC(C)OC(=O)NC(Nc1ccccc1C(=O)O)(C(F)(F)F)C(F)(F)F 6.18%
Cc1ccc(C(=O)N[C@H](C(=O)Nc2sccc2C(N)=O)C(C)C)cc1 -5.98%
COc1ccc(OCc2nn3c(-c4cccc(OC)c4)nnc3s2)cc1 8.77%
O=C1/C(=C/c2cccnc2)SC(=S)N1Nc1ccccc1 29.5%
O=C(O)c1ccc(/C=C2\SC(=S)N(Nc3ccccc3)C2=O)cc1 32.2%
CC(/C=N/NC(=O)c1sc(N)nc1C)=C\c1ccccc1 17.8%
NS(=O)(=O)c1ccc(-c2ccc(/C=C3\C(=O)Nc4cc(Cl)ccc43)o2)cc1 -8.34%
Cc1cc(C(=O)O)ccc1-c1ccc(/C=C2\NC(=O)N(Cc3ccc(F)cc3)C2=O)o1 37.5%
Cc1ccc(-c2ccc(/C=C3/NC(=O)NC3=O)o2)cc1[N+](=O)[O-] 28.5%
CC1=C(C#N)C(=O)NC(=O)/C1=C\c1ccc(-c2cc(C)c(C)cc2[N+](=O)[O-])o1 17.5%
O=[N+]([O-])c1ccccc1-c1ccc(/C=N/n2cnnc2)o1 14.3%
CC1=C(C#N)C(=O)NC(=O)/C1=C\c1ccc(-c2ccc(C)cc2[N+](=O)[O-])o1 33.3%
O=C(COc1cccc(NC(=O)c2ccccc2)c1)c1ccccc1 5.06%
CCN(C(=O)CN1CCOCC1)c1c(N)n(Cc2ccccc2)c(=O)[nH]c1=O 7.23%
Cc1ccc(S(=O)(=O)NCCNC(=O)CN2CCCC2)cc1 0.78%
CC1(C)CC(=O)N(CC(=O)N2CCN(c3ncccn3)CC2)c2ccccc2S1(=O)=O -1.17%
O=C(NNc1c(Cl)cccc1Cl)c1c(F)cccc1Cl 9.15%
COC(=O)[C@@]12CCCN1[C@H](c1ccc(-c3ccc(F)cc3)cc1)[C@H]1C(=O)N(C)C(=O)[C@H]12 5.03%
Cc1ccc(S(=O)(=O)NC(=O)N(CCC#N)Cc2ccccc2)cc1 10.3%
CC(C)(C)/C(O)=C/c1nc2ccccc2oc1=O 29.2%
Cc1ccc(/C(O)=C/c2nc3cc(C)ccc3oc2=O)cc1 14.5%
COc1ccc(-c2nc(NC(=O)CSCCO)sc2C)cc1 22.1%
O=C1C(O)=C(O)C(=O)c2ccccc21 5.58%
O=S1(=O)N=C(SCCO)c2ccccc21 -3.68%
CCOc1ccc(NC(=S)N(CCN2CCOCC2)Cc2ccc3c(c2)CCCN3CC)cc1 18.7%
CCCc1cc(-c2[nH]ncc2-c2ccc(C(=O)OCC)o2)c(O)cc1O 18.2%
CCCc1cc2c(=O)c(-c3cscn3)c(C(=O)OCC)oc2cc1O 2.58%
CCOC(=O)c1oc2cc(O)c(CC)cc2c(=O)c1-c1cscn1 7.73%
CCOC(=O)c1[nH]nc(-c2c(O)cc(C)cc2O)c1-c1csc(C)n1 6.85%

— PubChem BioAssay AID1903 (Southern Research Specialized Biocontainment Screening …, 2009)
